What all share (assay): DAPPL (digital affinity profiling via proximity ligation, sequencing); 10 mM Tris-HCl pH 7.5, 50 mM NaCl, 1 mM DTT, 4% glycerol, room temperature, 30 min; GST-TFs on glutathione beads, 16-mer random dsDNA library, 0.1% formaldehyde crosslink after washing; high values mean tight binding
What all share (details): protein: recombinant; tags: N-terminal GST; dsDNA, one strand shown

The target in assay [1] is T1, FLI1 (Homo sapiens, UniProt Q01543 1-452).
T1 sequence: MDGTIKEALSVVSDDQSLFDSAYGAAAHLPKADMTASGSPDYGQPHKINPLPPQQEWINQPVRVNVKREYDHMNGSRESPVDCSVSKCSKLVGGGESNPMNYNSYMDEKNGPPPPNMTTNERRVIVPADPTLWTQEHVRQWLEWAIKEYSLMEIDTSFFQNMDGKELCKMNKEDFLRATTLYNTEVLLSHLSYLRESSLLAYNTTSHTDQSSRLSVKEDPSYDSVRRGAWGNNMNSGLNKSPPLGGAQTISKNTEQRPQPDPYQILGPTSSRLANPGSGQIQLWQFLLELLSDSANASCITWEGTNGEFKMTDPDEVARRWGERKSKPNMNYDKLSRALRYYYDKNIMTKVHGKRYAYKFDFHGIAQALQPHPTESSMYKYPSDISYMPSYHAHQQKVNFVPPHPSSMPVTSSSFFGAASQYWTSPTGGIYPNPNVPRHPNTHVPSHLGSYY
Summed up: (§1)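 After expression in yeast as GST fusions, human transcription factors were bound to glutathione beads, DNA-barcoded and mixed with a tag-only sample. The pools were incubated with 200 nmole of a 16-mer random double-stranded DNA library in Tris/NaCl/DTT/glycerol buffer (30 min, room temperature), washed and crosslinked with 0.1% formaldehyde. Proximity ligation with BsaI/T4 ligase ran for 1 h at 37 °C, before PCR amplification and sequencing on an Illumina NextSeq500. Binding signal is a hexamer's read frequency for a factor divided by its frequency for the tag-only sample.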

Assay [2] concerns the target T2, ELK1 (Homo sapiens, UniProt P19419 1-428).
T2 sequence: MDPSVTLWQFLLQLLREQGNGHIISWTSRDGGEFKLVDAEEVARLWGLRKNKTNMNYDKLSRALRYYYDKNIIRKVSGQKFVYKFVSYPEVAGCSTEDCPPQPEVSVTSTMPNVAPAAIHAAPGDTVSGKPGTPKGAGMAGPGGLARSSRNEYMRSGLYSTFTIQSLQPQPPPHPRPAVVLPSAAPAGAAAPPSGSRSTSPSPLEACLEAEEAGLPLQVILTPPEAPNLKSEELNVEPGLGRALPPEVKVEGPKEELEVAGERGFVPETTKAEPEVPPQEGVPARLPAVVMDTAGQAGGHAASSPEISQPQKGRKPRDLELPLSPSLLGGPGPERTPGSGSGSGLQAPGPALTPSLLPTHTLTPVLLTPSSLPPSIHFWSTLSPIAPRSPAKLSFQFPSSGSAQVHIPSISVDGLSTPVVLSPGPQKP
An outline of the steps:
as §1

For assay [3], the target named is T3, GABPA (Homo sapiens, UniProt Q06546 1-454).
T3 sequence: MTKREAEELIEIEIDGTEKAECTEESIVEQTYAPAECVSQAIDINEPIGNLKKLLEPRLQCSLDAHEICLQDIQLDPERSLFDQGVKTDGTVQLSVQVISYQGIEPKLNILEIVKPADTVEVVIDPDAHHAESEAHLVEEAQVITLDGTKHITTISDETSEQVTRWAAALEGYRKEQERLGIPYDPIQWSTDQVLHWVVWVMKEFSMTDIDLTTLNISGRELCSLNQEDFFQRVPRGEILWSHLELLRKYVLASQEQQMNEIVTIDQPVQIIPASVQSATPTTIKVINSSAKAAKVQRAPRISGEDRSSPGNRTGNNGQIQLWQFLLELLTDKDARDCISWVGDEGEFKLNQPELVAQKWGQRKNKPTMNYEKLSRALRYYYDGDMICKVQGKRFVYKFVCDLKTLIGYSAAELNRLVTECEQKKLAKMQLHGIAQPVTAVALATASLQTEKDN
An outline of the steps: as §1

For assay [4], the target named is T4, ERG (Homo sapiens, UniProt P11308 1-479).
T4 sequence: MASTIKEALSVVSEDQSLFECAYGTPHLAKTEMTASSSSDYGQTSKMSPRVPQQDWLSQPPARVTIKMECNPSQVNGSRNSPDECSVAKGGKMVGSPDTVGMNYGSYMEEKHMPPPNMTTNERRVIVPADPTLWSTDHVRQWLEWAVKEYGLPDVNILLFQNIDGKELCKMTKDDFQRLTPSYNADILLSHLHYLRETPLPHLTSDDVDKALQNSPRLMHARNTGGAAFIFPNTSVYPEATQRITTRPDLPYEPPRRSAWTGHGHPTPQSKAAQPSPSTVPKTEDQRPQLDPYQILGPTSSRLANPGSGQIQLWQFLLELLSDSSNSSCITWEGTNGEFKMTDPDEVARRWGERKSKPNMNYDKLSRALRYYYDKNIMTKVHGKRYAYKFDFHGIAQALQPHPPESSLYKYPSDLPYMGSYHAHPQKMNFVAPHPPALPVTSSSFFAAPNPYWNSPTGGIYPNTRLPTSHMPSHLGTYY
An outline of the steps: as §1

For assay [5], the target named is ELF1 (Homo sapiens, UniProt P32519 1-619). An outline of the steps: as §1
The target of assay [6] is T5, EHF (Homo sapiens, UniProt Q9NZC4 1-300).
T5 sequence: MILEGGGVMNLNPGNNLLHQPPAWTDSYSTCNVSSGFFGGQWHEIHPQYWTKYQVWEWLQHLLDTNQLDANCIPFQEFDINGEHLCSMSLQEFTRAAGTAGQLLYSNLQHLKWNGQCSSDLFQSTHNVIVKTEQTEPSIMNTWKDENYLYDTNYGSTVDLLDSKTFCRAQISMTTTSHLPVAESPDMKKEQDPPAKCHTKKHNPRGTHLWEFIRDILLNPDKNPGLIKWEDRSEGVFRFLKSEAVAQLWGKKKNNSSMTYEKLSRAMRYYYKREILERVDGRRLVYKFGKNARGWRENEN
Summed up:
as §1

In assay [7] the target is SPI1 (Homo sapiens, UniProt P17947 1-270). Summed up: as §1
For assay [8], the target named is SPIB (Homo sapiens, UniProt Q01892 1-262). Summed up:
as §1

Assay [9] addresses T6, ELK3 (Homo sapiens, UniProt P41970 1-407).
T6 sequence: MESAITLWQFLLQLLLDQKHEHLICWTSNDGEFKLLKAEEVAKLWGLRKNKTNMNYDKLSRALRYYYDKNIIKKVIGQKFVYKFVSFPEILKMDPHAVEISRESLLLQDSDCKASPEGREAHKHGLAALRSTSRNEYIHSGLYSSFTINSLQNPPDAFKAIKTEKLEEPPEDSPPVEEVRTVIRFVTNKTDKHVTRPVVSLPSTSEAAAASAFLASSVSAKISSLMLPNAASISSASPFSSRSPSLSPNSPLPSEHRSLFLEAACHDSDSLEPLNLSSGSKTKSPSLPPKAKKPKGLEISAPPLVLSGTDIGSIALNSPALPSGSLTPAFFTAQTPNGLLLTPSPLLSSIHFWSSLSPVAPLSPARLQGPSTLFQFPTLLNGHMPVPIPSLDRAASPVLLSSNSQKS
Summed up: as §1

Chain of SPIB (Q01892 whole entry): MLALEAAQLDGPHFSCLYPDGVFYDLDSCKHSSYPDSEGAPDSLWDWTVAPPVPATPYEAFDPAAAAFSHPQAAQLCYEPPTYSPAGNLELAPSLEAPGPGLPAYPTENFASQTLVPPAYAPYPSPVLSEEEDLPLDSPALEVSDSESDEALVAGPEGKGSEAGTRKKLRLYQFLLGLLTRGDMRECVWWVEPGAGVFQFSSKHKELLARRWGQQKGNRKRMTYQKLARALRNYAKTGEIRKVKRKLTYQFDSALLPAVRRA
Chain of ELF1 (P32519 whole entry): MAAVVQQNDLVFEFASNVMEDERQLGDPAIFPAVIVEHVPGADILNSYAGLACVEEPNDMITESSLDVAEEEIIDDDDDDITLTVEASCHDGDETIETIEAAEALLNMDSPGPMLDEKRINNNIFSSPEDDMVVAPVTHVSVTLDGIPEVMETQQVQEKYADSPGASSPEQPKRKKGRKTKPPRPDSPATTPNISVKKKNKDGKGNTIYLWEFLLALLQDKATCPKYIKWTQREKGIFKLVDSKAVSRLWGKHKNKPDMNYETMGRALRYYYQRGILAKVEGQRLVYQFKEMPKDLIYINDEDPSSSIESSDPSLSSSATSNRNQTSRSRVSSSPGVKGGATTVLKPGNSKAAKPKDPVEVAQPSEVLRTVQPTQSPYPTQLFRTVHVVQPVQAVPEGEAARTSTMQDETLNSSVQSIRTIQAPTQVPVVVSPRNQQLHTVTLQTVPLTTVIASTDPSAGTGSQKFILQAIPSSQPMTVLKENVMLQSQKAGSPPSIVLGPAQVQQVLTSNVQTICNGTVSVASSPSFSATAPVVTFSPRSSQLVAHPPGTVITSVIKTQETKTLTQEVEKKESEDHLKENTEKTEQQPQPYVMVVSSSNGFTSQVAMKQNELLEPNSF

On to TACCAA, for which the binding signal in assay [1] is 1.14 fold enrichment (6-mer frequency, TF over GST control); in [2], 1.17 fold enrichment (6-mer frequency, TF over GST control); in [3] it was 1.11 fold enrichment (6-mer frequency, TF over GST control); in assay [4] it was 1.18 fold enrichment (6-mer frequency, TF over GST control); in assay [5], 1.21 fold enrichment (6-mer frequency, TF over GST control); in assay [6], 1.13 fold enrichment (6-mer frequency, TF over GST control). The binding signal is 1.16 fold enrichment (6-mer frequency, TF over GST control) in assay [7]; 1.13 fold enrichment (6-mer frequency, TF over GST control) in [8]; 1.05 fold enrichment (6-mer frequency, TF over GST control) in assay [9].
Take TATTAA: the binding signal in assay [1] is 1.17 fold enrichment (6-mer frequency, TF over GST control); in [2], 1.13 fold enrichment (6-mer frequency, TF over GST control); in assay [3], 1.16 fold enrichment (6-mer frequency, TF over GST control); in assay [4], 1.12 fold enrichment (6-mer frequency, TF over GST control); in assay [5], 1.22 fold enrichment (6-mer frequency, TF over GST control); in assay [6], 1.09 fold enrichment (6-mer frequency, TF over GST control). Also, the binding signal was 1.06 fold enrichment (6-mer frequency, TF over GST control) in [7]; 1.23 fold enrichment (6-mer frequency, TF over GST control) in [8]; 1.2 fold enrichment (6-mer frequency, TF over GST control) in assay [9].
TAATTG: the binding signal in assay [1] is 1.38 fold enrichment (6-mer frequency, TF over GST control); in [2], 1.43 fold enrichment (6-mer frequency, TF over GST control); in assay [3], 1.38 fold enrichment (6-mer frequency, TF over GST control); in [4] it was 1.27 fold enrichment (6-mer frequency, TF over GST control); in assay [5], 1.3 fold enrichment (6-mer frequency, TF over GST control); in assay [6], 1.37 fold enrichment (6-mer frequency, TF over GST control). Moreover, the binding signal in assay [7] was 1.47 fold enrichment (6-mer frequency, TF over GST control); in [8] it was 1.37 fold enrichment (6-mer frequency, TF over GST control); in assay [9], 1.5 fold enrichment (6-mer frequency, TF over GST control).
With GATGGC, the binding signal in assay [1] was 1.27 fold enrichment (6-mer frequency, TF over GST control); in assay [2], 1.36 fold enrichment (6-mer frequency, TF over GST control); in assay [3], 1.34 fold enrichment (6-mer frequency, TF over GST control); in [4] it was 1.3 fold enrichment (6-mer frequency, TF over GST control); in assay [5] it was 1.34 fold enrichment (6-mer frequency, TF over GST control); in assay [6], 1.33 fold enrichment (6-mer frequency, TF over GST control). Further, the binding signal was 1.37 fold enrichment (6-mer frequency, TF over GST control) in assay [7]; 1.41 fold enrichment (6-mer frequency, TF over GST control) in assay [8]; 1.19 fold enrichment (6-mer frequency, TF over GST control) in assay [9].
For the sequence TCCGGC, the binding signal in assay [1] was 2.29 fold enrichment (6-mer frequency, TF over GST control); in assay [2], 2.4 fold enrichment (6-mer frequency, TF over GST control); in [3] it was 2.12 fold enrichment (6-mer frequency, TF over GST control); in [4], 2.58 fold enrichment (6-mer frequency, TF over GST control); in assay [5] it was 2 fold enrichment (6-mer frequency, TF over GST control); in assay [6] it was 2.18 fold enrichment (6-mer frequency, TF over GST control). Besides, the binding signal is 2.19 fold enrichment (6-mer frequency, TF over GST control) in [7]; 2.42 fold enrichment (6-mer frequency, TF over GST control) in assay [8]; 2.45 fold enrichment (6-mer frequency, TF over GST control) in assay [9].
In the case of TTCGGT, the binding signal is 1.06 fold enrichment (6-mer frequency, TF over GST control) in assay [1]; 1.09 fold enrichment (6-mer frequency, TF over GST control) in assay [2]; 1.13 fold enrichment (6-mer frequency, TF over GST control) in [3]; 1.1 fold enrichment (6-mer frequency, TF over GST control) in assay [4]; 1.14 fold enrichment (6-mer frequency, TF over GST control) in assay [5]; 1.23 fold enrichment (6-mer frequency, TF over GST control) in assay [6]. Also, the binding signal is 1.2 fold enrichment (6-mer frequency, TF over GST control) in assay [7]; 1.16 fold enrichment (6-mer frequency, TF over GST control) in [8]; 1.22 fold enrichment (6-mer frequency, TF over GST control) in assay [9].
Consider TCCGCA, for which the binding signal is 2.2 fold enrichment (6-mer frequency, TF over GST control) in assay [1]; 2.22 fold enrichment (6-mer frequency, TF over GST control) in [2]; 2.07 fold enrichment (6-mer frequency, TF over GST control) in assay [3]; 2.03 fold enrichment (6-mer frequency, TF over GST control) in [4]; 2.01 fold enrichment (6-mer frequency, TF over GST control) in assay [5]; 2.03 fold enrichment (6-mer frequency, TF over GST control) in assay [6]. The binding signal in [7] is 2.85 fold enrichment (6-mer frequency, TF over GST control); in [8], 2.18 fold enrichment (6-mer frequency, TF over GST control); in assay [9], 2.24 fold enrichment (6-mer frequency, TF over GST control).
Turning to AATAAT, the binding signal is 1.23 fold enrichment (6-mer frequency, TF over GST control) in assay [1]; 1.24 fold enrichment (6-mer frequency, TF over GST control) in assay [2]; 1.31 fold enrichment (6-mer frequency, TF over GST control) in [3]; 1.33 fold enrichment (6-mer frequency, TF over GST control) in assay [4]; 1.28 fold enrichment (6-mer frequency, TF over GST control) in assay [5]; 1.36 fold enrichment (6-mer frequency, TF over GST control) in assay [6]. Besides, the binding signal is 1.24 fold enrichment (6-mer frequency, TF over GST control) in assay [7]; 1.32 fold enrichment (6-mer frequency, TF over GST control) in assay [8]; 1.39 fold enrichment (6-mer frequency, TF over GST control) in assay [9].

These data come from PMC7862700, “An all-to-all approach to the identification of sequence-specific readers for epigenetic DNA modifications on cytosine”.
